In the library only some 2.3% were active in any assay of this set; here they are far more common.
mut p53 react: mutant p53 pathway reactivation | SW480 PUMA-promoter luciferase | activation, % at 9.98 µM | hit rate 1.5% among 28,000 | AID 624151; in the data active = activation above about 52%; inconclusive = no clear call, values can overlap the other calls
ID4 binder: ID4 (human) binding; hit rate 1.2% among 31,000; calls only; P47928; AID 624137; small molecule microarray, Flag-ID4 binding, fluorescence F/B; call rule not given here;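 note: a binder raises fluorescence above local background on the spot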
Target sequence (P47928 whole entry, looked up): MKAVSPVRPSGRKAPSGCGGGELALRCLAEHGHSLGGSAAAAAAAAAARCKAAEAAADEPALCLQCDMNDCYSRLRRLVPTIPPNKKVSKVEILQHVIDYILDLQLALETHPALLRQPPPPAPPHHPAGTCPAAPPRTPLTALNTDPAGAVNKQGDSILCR
Starred values were filed as active, the others as inactive; i = inactive; ? = inconclusive; nt = no result shown; + = active, no number.

SMILES | mut p53 react | ID4 binder
CC(C)(C)NS(=O)(=O)c1ccc(NC(=O)COc2ccc3ccccc3c2Br)cc1 | 6 | i
CC(=O)Nc1ccccc1NC(=O)Cc1ccccc1[N+](=O)[O-] | -10 | i
CC1(CC(=O)O)CCC2(O1)C(CO)=CCC1C(C)(C)C(O)CCC12C (stereo unspecified) | 3 | i
COc1ccccc1NC(=O)C1=C(C)NC2=C(C(=O)CC(c3ccc(OC)c(OC)c3)C2)C1c1ccc(C)o1 (stereo unspecified) | -17 | i
Cc1ccc(C(=O)Nc2ccccc2C(=O)N2CCN(c3ccccc3)CC2)cc1S(=O)(=O)N1CCCCC1 | -1 | i
CCOc1ccc(OCCSc2nc(C)cc(=O)[nH]2)cc1 | 34 | i
O=C1O[C@@H](c2ccccc2)[C@@H](c2ccccc2)N2[C@@H](c3ccc(OCCO)cc3)[C@]3(C(=O)Nc4ccccc43)[C@@H](C(=O)N3CCCCCCC3)[C@H]12 | nt | +
O=C(CSc1nc(-c2ccccc2)cc(=O)[nH]1)NCC1CCCO1 (stereo unspecified) | 4 | +
COC(=O)CCCCCCC(=O)Nc1ccc(C2OC(CSc3ccccn3)CC(c3ccccc3)O2)cc1 (stereo unspecified) | nt | i
C[C@@H]1CN([C@@H](C)CO)C(=O)c2cc(C#Cc3cccnc3)cnc2O[C@@H]1CN(C)Cc1ccncc1 | 10 | +
Cc1cc(C)nc(Nc2n[nH]c(-c3cccnc3)n2)n1 | 74* | i
COC(=O)Cc1c(C)c2c(OCC(N)=O)cc(C)cc2oc1=O | -6 | i
N#Cc1c(NC(=O)Cn2c(=O)oc3cc(Br)ccc32)sc2c1CCCC2 | 7 | i
O=C(CSc1nc(-c2ccccc2)cc(=O)[nH]1)Nc1ccccc1 | -9 | i
COc1ccc(C(=O)CSc2n[nH]c(-c3ccccc3)n2)cc1OC | -12 | i
COc1ccc(S(=O)(=O)N(C)C[C@@H]2Oc3ccc(NC(=O)NC(C)C)cc3C(=O)N([C@@H](C)CO)C[C@H]2C)cc1 | 7 | i
COC(=O)c1ccccc1NC(=O)c1ccc(NS(=O)(=O)c2cccc3cccnc23)cc1 | -2 | i
O=C(NCc1ccccn1)C(=O)Nc1ccc(Cl)c(Cl)c1 | 58* | i
O=C(Cn1cc(C(=O)c2ccccc2F)c2ccccc21)Nc1ccccc1 | -3 | i
CCCC(=O)n1nc(-c2ccc(Cl)cc2)nc1NCc1ccco1 | 107* | i
O=C(NCc1ccccn1)c1cc(-c2ccccc2)on1 | 93* | i
Nc1nc(SCC(=O)N2CCc3ccccc32)n[nH]1 | 20 | i
Cc1noc(C)c1NC(=O)N(C)C[C@@H]1Oc2ccc(NC(=O)Nc3cccc4ccccc34)cc2C(=O)N([C@@H](C)CO)C[C@@H]1C | -9 | i
CNC[C@H]1Oc2ccc(NC(=O)Nc3ccc4c(c3)OCO4)cc2CC(=O)N([C@@H](C)CO)C[C@@H]1C | 3 | +
Cc1cc(C)nc(Nc2n[nH]c(COc3ccccc3)n2)n1 | ? | i
SMILES | mut p53 react | ID4 binder
COc1cc(OC)cc(C(=O)NCc2nc(-c3ccccc3)no2)c1 | -2 | i
O=C(c1ccc([N+](=O)[O-])cc1)n1nc(-c2ccc(Cl)cc2)nc1NCc1ccco1 | 128* | i
C=CCOC(=O)[C@H]1[C@@H]2C(=O)O[C@@H](c3ccccc3)[C@@H](c3ccccc3)N2[C@@H](c2ccc(OCCOC(=O)[C@H]3C[C@H]4C(=O)N5CCC[C@H]5C(=O)N4[C@H]3c3ccc(O)cc3)cc2)[C@]12C(=O)Nc1ccccc12 | nt | i
O=C(O)CCCCCCC(=O)Nc1ccc(C2OC(CSCCO)CC(c3ccccc3)O2)cc1 (stereo unspecified) | nt | +
Cc1cc(C)c(S(=O)(=O)NCC(=O)Nc2ccc(I)cc2)c(C)c1 | 3 | i
O=C(Nc1ccccc1C(=O)O)c1ccc(Br)c(S(=O)(=O)N2CCOCC2)c1 | 13 | +
C[C@@H]1CN([C@H](C)CO)C(=O)c2cccc(NC(=O)C3CCCCC3)c2O[C@@H]1CN(C)CC1CC1 | nt | i
CC1CCC(O)C2C=CC(C)(O)C(C)(C(=O)CCO)C12 (stereo unspecified) | -13 | i
COC(=O)COc1cccc(NC(=O)c2ccccc2I)c1 | -4 | i
Cc1ccc(OCC(=O)Nc2cccc(C(=O)O)c2C)cc1 | 66* | i
Cc1[nH]c2ccccc2c1C(=O)CSc1ncn[nH]1 | 5 | i
Cc1ccc(-c2cc(C(=O)NCc3ccco3)no2)cc1 | 73* | i
Cc1c(NC(=O)CN(c2ccccc2F)S(C)(=O)=O)cccc1[N+](=O)[O-] | -3 | i
C[C@@H]1CCCCO[C@H](CN(C)C(=O)C2CCCCC2)[C@H](C)CN([C@H](C)CO)C(=O)c2cc(N(C)C)ccc2O1 | -13 | i
COc1cccc(OCc2nc(-c3ccccc3)no2)c1 | 112* | i
Cc1ccc(OCC(=O)Nc2ccc3oc(-c4c(F)c(F)c(F)c(F)c4F)nc3c2)cc1 | 10 | i
Cc1ccccc1-c1cnc2c(c1)C(=O)N([C@@H](C)CO)C[C@H](C)[C@H](CN(C)C(=O)c1ccccc1)O2 | 2 | i
C/C=C/c1ccc2c(c1)O[C@H](CN(C)Cc1cccc(F)c1)[C@H](C)CN([C@@H](C)CO)S2(=O)=O | nt | i
Cc1ccc2oc(-c3cccc(NC(=O)COc4ccc(Br)cc4)c3C)nc2c1 | 44 | i
O=C(CN1C(=O)c2ccccc2C1=O)Nc1ccc(-c2nc3ccccc3o2)cc1 | 28 | i
Cc1cc(C(=O)NCc2ccco2)no1 | -7 | i
CNC[C@@H]1Oc2ccc(NC(=O)Nc3ccc4c(c3)OCO4)cc2CC(=O)N([C@@H](C)CO)C[C@@H]1C | 5 | i
C[C@@H]1CN([C@H](C)CO)C(=O)c2cc(C#Cc3cccnc3)cnc2O[C@H]1CN(C)Cc1cccnc1 | 7 | i
O=C(COc1ccc2ccccc2c1Br)NCc1ccccn1 | 96* | i
Cc1c(NC(=O)COc2ccc(C(C)(C)C)cc2)cccc1C(=O)O | 24 | i
SMILES | mut p53 react | ID4 binder
CC(=O)Nc1ccc(NC(=O)CNS(=O)(=O)c2c(C)cc(C)cc2C)cc1 | 8 | +
Cc1c(NC(=S)NCCc2c[nH]c3ccccc23)c(=O)n(-c2ccccc2)n1C | 2 | +
COc1nnc(-c2ccc(N3CCOCC3)c(NC(=O)COc3ccc(C)cc3)c2)c2ccccc12 | -5 | i
COC(=O)C[C@@H]1C=C[C@H](NC(=O)c2ccccc2)[C@H](CO)O1 | nt | i
C[C@@H]1CN([C@H](C)CO)C(=O)c2cc(-c3ccc(F)cc3)cnc2O[C@H]1CN(C)Cc1ccc(F)cc1 | nt | i
COC(=O)C1=C(C)NC(=S)NC1c1cccc(OC)c1OCc1ccccc1 (stereo unspecified) | -11 | i
COc1ccccc1-c1cnc2c(c1)C(=O)N([C@@H](C)CO)C[C@H](C)[C@H](CN(C)Cc1ccncc1)O2 | nt | i
CCn1c(SCC(=O)Nc2ccc(C)cc2Br)nnc1-c1ccc(Cl)cc1 | 2 | i
CCOC(=O)c1c(NC(=S)N(C)Cc2c(C)nn(C)c2C)sc2c1CCCCCC2 | 4 | +
Cc1cc(OCCCC(=O)Nc2sc3c(c2C#N)CCCC3)cc(C)c1Cl | -2 | i
C[C@H]1CN([C@@H](C)CO)C(=O)c2cc(NC(=O)Nc3ccc4c(c3)OCO4)ccc2O[C@H]1CN(C)C | -3 | i
CCCCC/C=C\C/C=C\CCCCCCCC(=O)OC(CO)CO | nt | i
CC(=O)c1ccc(NC(=O)CNS(=O)(=O)c2cccc(Cl)c2)cc1 | 68* | i
CS(=O)(=O)N(CC(=O)Nc1cc(C(F)(F)F)ccc1Cl)c1cccc(F)c1 | 1 | i
O=C1O[C@H](c2ccccc2)[C@H](c2ccccc2)N2[C@H]1[C@@H](C(=O)N1CCCCCCC1)[C@]1(C(=O)Nc3ccccc31)[C@H]2c1ccc(OCCO)cc1 | nt | i
